The full data set covers some 7,900 targets. This sample favours those with a hit. About 0.6% of all pairs of compound and target were hits. Values without a mark were called inactive.
Experiments:
Experiment in all cases: log2 fold change, soluble protein after heating vs DMSO (PISA); higher = thermal stabilisation; K562 cells, 10 uM, 30 min; active = over 0.2 and 3.5 SD of the protein, either way, in both replicates (recomputed)
IRAK-1-4 Inhibitor I = compound: C1COCCN1CCN2C3=CC=CC=C3N=C2NC(=O)C4=CC(=CC=C4)[N+](=O)[O-] [IRAK-1-4 Inhibitor I]
Procedure, shortened: (§1)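 K562 cells (2×10^6 cells/mL) were treated with 10 μM compound for 30 min, and aliquots were heated for 3 min over 48°C-58°C. Pooled aliquots were extracted in PBS with 0.5% NP-40 at 4°C, and the supernatant after 21,000xg for 90 min was measured by TMTpro 16plex LC-MS/MS with channel sums equalised. Reported thermal stability, relative to control samples and from duplicates, is a log2 fold change.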

ibrutinib = compound: C=CC(=O)N1CCC[C@@H](n2nc(-c3ccc(Oc4ccccc4)cc3)c3c(N)ncnc32)C1 [ibrutinib]
Procedure, shortened: as §1

[1] = compound: CC(=O)c1cnc2ccc(-c3cc(Cl)c(O)c(Cl)c3)nc2c1N[C@H]1CC[C@H](CN(C)C)CC1
Procedure, shortened: as §1

ralimetinib = compound: CC(C)(C)Cn1c(N)nc2ccc(-c3[nH]c(C(C)(C)C)nc3-c3ccc(F)cc3)nc21 [ralimetinib]
Procedure, shortened: as §1

[2] = compound: CC(C)(O)CC(=O)NCCn1ccc2ncnc(Nc3ccc(Oc4cccc(C(F)(F)F)c4)c(Cl)c3)c21
Procedure, shortened: as §1

[3] = compound: CC(C)C1=C2N=C(C=C(N2N=C1)NCC3=CC=CC=C3)NCCCCCCN
Procedure, shortened: as §1

[4] = compound: CC(C)C[C@@H](C=O)NC(=O)[C@H](CC(C)C)NC(=O)[C@H](CC(C)C)NC(=O)OCc1ccccc1
Procedure, shortened: as §1

pinometostat = compound: CC(C)N(C[C@H]1O[C@@H](n2cnc3c(N)ncnc32)[C@H](O)[C@@H]1O)[C@H]1C[C@@H](CCc2nc3cc(C(C)(C)C)ccc3[nH]2)C1 [pinometostat]
Procedure, shortened: as §1

[5] = compound: CC1=C(C(CC(=O)N1)C2=CC=C(C=C2)C(F)(F)F)C(=O)NC3=C(C=C4C(=C3)C=NN4)F
Procedure, shortened: as §1

[6] = compound: CC1=C(C2=C(C=C1)C(=O)C3=CC=CC=C3N2CCCN)C
Procedure, shortened: as §1

[7] = compound: CC1=C(C=C(C=C1)NC(=O)C2=CC(=CC=C2)C(C)(C)C#N)NC3=CC4=C(C=C3)N=CN(C4=O)C
Procedure, shortened: as §1

[8] = compound: CC1=C(C=C(C=C1)NC(=O)C2=CC(=CC=C2)N(C)C)NC(=O)C3=CC=C(C=C3)O
Procedure, shortened: as §1

[9] = compound: CC1=CC=C(C=C1)SC2=C3C=C(SC3=CN=C2)C(=O)N
Procedure, shortened: as §1

[10] = compound: CC1=NC(=CC=C1)C2=C(N=C(N2)C(C)(C)C)C3=CC4=NC=CN=C4C=C3
Procedure, shortened: as §1

Nexturastat A = compound: CCCCN(Cc1ccc(C(=O)NO)cc1)C(=O)Nc1ccccc1 [Nexturastat A]
Procedure, shortened: as §1

vemurafenib = compound: CCCS(=O)(=O)Nc1ccc(F)c(C(=O)c2c[nH]c3ncc(-c4ccc(Cl)cc4)cc23)c1F [vemurafenib]
Procedure, shortened: as §1

[11] = compound: CCCS(=O)(=O)Nc1ccc(F)c(C(=O)c2c[nH]c3ncc(Cl)cc23)c1F
Procedure, shortened: as §1

[12] = compound: CCCc1cc(C)[nH]c(=O)c1CNC(=O)c1cc(-c2ccnc(N3CCN(C)CC3)c2)cc2c1cnn2C(C)C
Procedure, shortened: as §1

givinostat = compound: CCN(CC)Cc1ccc2cc(COC(=O)Nc3ccc(C(=O)NO)cc3)ccc2c1 [givinostat]
Procedure, shortened: as §1

barasertib = compound: CCN(CCCOc1ccc2c(Nc3cc(CC(=O)Nc4cccc(F)c4)[nH]n3)ncnc2c1)CCOP(=O)(O)O [barasertib]
Procedure, shortened: as §1

Sequence of UniProt Q15904 (Q15904 whole entry, looked up): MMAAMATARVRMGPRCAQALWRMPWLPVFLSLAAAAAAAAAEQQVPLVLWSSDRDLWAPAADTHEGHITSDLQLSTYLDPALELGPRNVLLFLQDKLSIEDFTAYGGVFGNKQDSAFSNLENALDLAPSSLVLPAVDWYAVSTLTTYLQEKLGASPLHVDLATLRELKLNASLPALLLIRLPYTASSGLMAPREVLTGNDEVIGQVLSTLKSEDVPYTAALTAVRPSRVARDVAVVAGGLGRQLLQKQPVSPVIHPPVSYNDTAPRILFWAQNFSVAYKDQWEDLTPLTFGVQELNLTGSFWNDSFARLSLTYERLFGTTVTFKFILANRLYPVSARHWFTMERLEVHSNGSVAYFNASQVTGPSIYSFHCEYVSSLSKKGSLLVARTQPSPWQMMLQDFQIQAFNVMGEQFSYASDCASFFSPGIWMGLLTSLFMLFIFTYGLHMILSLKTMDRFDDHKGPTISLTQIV
Sequence of UniProt Q00973 (Q00973 whole entry, looked up): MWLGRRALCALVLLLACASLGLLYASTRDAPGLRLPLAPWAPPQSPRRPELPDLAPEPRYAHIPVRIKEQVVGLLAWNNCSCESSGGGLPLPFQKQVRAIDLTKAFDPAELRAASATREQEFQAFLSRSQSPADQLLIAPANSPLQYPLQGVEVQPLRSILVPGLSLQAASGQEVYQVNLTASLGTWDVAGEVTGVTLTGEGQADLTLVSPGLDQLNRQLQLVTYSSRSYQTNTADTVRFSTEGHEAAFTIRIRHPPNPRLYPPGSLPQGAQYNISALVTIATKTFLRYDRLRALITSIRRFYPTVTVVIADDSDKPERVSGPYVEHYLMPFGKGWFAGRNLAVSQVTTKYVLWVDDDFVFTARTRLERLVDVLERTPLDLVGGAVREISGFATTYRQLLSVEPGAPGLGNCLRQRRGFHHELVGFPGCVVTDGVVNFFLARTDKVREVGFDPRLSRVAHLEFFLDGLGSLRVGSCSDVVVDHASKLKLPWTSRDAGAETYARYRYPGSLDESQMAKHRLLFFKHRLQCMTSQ
Sequence of UniProt Q9UBL3 (Q9UBL3 whole entry, looked up): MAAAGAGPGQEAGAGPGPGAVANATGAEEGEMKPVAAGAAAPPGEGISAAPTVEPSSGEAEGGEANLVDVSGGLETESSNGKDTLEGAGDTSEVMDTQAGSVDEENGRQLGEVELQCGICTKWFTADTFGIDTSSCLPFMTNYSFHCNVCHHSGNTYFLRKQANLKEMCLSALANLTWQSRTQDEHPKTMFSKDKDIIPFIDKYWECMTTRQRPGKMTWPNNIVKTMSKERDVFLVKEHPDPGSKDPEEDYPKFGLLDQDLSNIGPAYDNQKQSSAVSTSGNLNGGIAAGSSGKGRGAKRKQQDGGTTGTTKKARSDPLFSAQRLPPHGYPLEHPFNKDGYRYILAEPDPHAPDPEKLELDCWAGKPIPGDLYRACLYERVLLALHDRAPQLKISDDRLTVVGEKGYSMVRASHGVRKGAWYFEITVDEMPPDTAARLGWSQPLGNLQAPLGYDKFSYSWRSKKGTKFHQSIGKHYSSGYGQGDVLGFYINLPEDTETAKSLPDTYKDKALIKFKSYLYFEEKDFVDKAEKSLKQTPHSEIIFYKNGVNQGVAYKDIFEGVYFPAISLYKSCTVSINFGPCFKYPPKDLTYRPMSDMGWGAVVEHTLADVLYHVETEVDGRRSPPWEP
Sequence of UniProt P35611 (P35611 whole entry, looked up): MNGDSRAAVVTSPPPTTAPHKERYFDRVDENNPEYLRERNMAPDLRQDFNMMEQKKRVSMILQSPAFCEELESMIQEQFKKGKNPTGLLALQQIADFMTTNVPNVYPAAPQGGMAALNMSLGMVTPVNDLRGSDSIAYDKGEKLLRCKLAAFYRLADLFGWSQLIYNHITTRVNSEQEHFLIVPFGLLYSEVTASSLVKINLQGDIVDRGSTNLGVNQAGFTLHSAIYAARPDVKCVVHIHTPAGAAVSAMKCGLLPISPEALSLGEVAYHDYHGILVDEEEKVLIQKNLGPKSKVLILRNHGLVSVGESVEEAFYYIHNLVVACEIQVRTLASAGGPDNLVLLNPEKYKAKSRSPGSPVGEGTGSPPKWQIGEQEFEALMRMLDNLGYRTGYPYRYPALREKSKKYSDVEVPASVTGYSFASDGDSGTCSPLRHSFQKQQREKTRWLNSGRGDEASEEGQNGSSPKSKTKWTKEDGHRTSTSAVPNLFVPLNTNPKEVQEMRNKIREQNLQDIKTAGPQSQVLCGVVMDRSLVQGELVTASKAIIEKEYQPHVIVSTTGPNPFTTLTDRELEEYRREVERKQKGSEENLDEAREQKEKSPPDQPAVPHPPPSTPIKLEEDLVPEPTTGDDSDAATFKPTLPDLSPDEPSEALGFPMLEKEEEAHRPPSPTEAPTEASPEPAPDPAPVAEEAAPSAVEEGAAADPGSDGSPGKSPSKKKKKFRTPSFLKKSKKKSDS
Sequence of UniProt P17544 (P17544 whole entry, looked up): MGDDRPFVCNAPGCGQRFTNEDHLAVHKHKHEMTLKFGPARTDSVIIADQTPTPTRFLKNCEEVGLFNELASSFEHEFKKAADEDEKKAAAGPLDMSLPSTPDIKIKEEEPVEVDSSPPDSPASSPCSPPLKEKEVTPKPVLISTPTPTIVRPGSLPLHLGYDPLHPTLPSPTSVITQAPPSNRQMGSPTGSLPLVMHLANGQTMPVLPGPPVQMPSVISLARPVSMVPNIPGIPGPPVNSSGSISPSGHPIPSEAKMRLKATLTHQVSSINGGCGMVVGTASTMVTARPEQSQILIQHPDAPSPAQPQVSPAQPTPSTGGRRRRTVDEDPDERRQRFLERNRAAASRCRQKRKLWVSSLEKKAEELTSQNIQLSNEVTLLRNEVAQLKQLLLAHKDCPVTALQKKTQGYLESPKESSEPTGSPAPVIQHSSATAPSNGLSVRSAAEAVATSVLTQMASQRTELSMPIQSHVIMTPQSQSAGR
Sequence of UniProt Q7L1Q6 (Q7L1Q6 whole entry, looked up): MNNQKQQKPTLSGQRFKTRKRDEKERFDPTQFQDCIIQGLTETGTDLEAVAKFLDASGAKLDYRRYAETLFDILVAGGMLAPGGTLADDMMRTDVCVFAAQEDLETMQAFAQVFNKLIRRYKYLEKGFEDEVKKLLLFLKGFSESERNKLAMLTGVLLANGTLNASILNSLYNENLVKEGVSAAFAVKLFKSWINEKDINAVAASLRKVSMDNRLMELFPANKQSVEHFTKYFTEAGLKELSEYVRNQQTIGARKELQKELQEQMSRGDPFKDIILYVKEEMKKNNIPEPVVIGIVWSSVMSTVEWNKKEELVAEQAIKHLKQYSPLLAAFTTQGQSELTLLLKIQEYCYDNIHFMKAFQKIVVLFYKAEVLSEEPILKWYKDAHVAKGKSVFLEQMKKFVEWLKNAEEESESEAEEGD
Sequence of UniProt P11117 (P11117 whole entry, looked up): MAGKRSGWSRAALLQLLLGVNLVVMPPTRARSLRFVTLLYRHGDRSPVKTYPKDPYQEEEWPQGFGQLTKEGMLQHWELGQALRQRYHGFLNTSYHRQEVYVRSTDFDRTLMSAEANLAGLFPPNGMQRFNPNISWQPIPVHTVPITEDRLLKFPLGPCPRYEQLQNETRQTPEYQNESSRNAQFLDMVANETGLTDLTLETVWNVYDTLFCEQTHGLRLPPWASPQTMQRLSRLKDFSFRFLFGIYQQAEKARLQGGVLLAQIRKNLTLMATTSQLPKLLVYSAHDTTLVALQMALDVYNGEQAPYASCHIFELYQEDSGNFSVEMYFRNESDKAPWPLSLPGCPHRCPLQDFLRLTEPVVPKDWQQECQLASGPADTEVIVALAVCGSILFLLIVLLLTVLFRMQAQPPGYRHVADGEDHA
Sequence of UniProt Q9BRQ8 (Q9BRQ8 whole entry, looked up): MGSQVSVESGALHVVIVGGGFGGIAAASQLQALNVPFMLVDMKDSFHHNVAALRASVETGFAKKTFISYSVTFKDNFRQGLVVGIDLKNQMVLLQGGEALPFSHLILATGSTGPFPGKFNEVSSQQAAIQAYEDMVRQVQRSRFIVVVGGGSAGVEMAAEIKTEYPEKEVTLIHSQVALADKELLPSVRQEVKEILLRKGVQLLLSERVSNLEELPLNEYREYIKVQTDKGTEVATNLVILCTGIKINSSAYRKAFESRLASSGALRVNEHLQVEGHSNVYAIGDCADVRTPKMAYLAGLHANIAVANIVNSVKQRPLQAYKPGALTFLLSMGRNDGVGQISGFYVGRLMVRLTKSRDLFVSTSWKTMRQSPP
Sequence of UniProt Q9Y3D8 (Q9Y3D8 whole entry, looked up): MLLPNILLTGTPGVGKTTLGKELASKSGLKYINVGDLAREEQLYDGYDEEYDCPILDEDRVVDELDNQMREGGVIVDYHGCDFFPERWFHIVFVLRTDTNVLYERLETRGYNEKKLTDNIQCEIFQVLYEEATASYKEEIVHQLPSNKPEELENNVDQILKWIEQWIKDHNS
Sequence of UniProt O14965 (O14965 whole entry, looked up): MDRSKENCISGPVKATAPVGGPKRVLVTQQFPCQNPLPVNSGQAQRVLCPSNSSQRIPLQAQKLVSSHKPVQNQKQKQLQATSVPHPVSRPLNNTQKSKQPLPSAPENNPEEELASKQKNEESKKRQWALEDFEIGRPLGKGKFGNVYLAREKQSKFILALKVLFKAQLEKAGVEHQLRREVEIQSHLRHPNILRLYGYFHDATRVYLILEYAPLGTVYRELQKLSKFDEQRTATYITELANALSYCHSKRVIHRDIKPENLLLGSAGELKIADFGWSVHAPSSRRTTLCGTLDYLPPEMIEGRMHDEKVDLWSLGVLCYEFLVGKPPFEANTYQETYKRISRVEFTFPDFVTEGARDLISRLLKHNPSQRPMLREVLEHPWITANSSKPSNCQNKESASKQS
Sequence of UniProt Q9P287 (Q9P287 whole entry, looked up): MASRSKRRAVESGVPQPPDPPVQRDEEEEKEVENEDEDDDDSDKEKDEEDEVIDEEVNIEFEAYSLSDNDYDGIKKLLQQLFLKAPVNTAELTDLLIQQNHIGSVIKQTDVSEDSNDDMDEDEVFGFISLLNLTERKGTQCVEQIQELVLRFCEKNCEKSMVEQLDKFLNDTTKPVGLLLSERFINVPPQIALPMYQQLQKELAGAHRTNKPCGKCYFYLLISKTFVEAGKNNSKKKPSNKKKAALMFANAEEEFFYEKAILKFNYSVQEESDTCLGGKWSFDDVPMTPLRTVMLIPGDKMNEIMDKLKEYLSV

Target | log2 fold change (IRAK-1-4 Inhibitor I) | log2 fold change (ibrutinib) | log2 fold change [1] | log2 fold change (ralimetinib) | log2 fold change [2] | log2 fold change [3] | log2 fold change [4] | log2 fold change (pinometostat) | log2 fold change [5] | log2 fold change [6] | log2 fold change [7] | log2 fold change [8] | log2 fold change [9] | log2 fold change [10] | log2 fold change (Nexturastat A) | log2 fold change (vemurafenib) | log2 fold change [11] | log2 fold change [12] | log2 fold change (givinostat) | log2 fold change (barasertib)
ANXA5 (UniProt P08758) | -0.013 | -0.05 | -0.019 | -0.018 | -0.006 | -0.069 | 0.017 | -0.026 | 0 | 0.032 | 0.057 | -0.065 | -0.01 | 0.068 | -0.116 | 0.07 | 0.071 | 0.039 | 0.033 | 0.034
AK6 (UniProt Q9Y3D8) | -0.051 | -0.014 | -0.132 | 0.067 | -0.175 | -0.309 | 0.039 | 0.078 | 0.061 | 0.138 | 0.02 | -0.04 | 0.012 | 0.032 | -0.056 | 0.1 | 0.053 | 0.076 | 0.083 | 0.138
AURKA (UniProt O14965) | -0.05 | 0.193 | 0.914 (active) | 0.062 | -0.056 | -0.128 | 0.16 | 0.033 | 0.001 | 0.059 | -0.008 | -0.041 | -0.011 | -0.036 | 0.096 | -0.026 | 0.006 | 0.01 | 0.257 | 0.114
ATF7 isoform 6 (UniProt P17544) | -0.031 | 0.199 | 0.183 | 0.089 | -0.042 | 0.138 | -0.14 | 0.019 | -0.082 | 0.22 | 0.465 | -0.163 | -0.155 | -0.085 | -0.042 | 0.045 | 0.239 | -0.032 | -0.131 | -0.033
B4GALNT1 (UniProt Q00973) | 0.01 | -0.159 | -0.188 | -0.129 | 0.017 | 0.038 | 0.052 | -0.101 | -0.119 | 0.057 | 0.075 | -0.028 | -0.109 | 0.005 | 0.096 | -0.172 | -0.044 | -0.028 | -0.123 | 0.104
ATP6AP1 (UniProt Q15904) | -0.02 | 0 | -0.035 | 0.01 | 0.035 | -0.091 | 0.02 | 0.101 | 0.047 | -0.024 | 0.009 | -0.025 | 0.004 | -0.027 | 0.114 | -0.003 | -0.018 | -0.009 | 0.038 | 0.016
ACP2 (UniProt P11117) | 0.047 | 0.033 | -0.012 | -0.012 | -0.03 | -0.205 | -0.026 | 0.027 | 0.02 | -0.006 | -0.014 | -0.013 | 0.029 | -0.027 | -0.08 | 0.017 | -0.023 | -0.038 | 0 | 0.016
ADD1 isoform 3 (UniProt P35611) | 0.048 | 0.011 | -0.274 (active) | -0.068 | -0.008 | 0.038 | -0.003 | -0.001 | -0.004 | 0.008 | -0.015 | -0.031 | -0.026 | 0.015 | 0.025 | -0.059 | 0.013 | -0.025 | -0.015 | -0.022
APPL1 (UniProt Q9UKG1) | 0.016 | -0.067 | -0.074 | -0.024 | 0.037 | 0.006 | 0.069 | 0.059 | -0.15 | -0.011 | 0.012 | 0.008 | 0.035 | 0.015 | -0.032 | 0.066 | 0.017 | -0.033 | 0.039 | 0.02
ASH2L (UniProt Q9UBL3) | -0.022 | -0.048 | -0.046 | 0.004 | -0.018 | 0.016 | -0.004 | -0.013 | -0.013 | -0.044 | 0.018 | -0.047 | 0.003 | 0.01 | -0.003 | 0.057 | 0.071 | -0.022 | 0.031 | 0.007
BZW1 isoform 3 (UniProt Q7L1Q6) | -0.118 | -0.123 | 0.005 | 0.049 | -0.296 | -0.422 (active) | 0.007 | 0.123 | 0.006 | 0.068 | 0.064 | -0.014 | 0.036 | 0.038 | 0.016 | 0.107 | 0.126 | 0.105 | 0.084 | 0.06
BRD8 (UniProt Q9H0E9) | 0 | -0.014 | -0.009 | -0.022 | -0.012 | -0.013 | 0.098 | 0.001 | 0.03 | -0.019 | 0.002 | 0.026 | -0.01 | 0.017 | -0.098 | 0.027 | 0.01 | 0.002 | -0.153 | -0.026
BCCIP (UniProt Q9P287) | -0.025 | -0.063 | -0.06 | -0.005 | 0.002 | 0.035 | 0.015 | 0.073 | -0.041 | 0.255 (active) | -0.023 | -0.015 | -0.009 | -0.01 | -0.002 | 0.02 | 0.036 | -0.004 | 0.035 | 0.033
AIFM2 (UniProt Q9BRQ8) | 0.011 | -0.008 | 0 | -0.005 | 0.189 | 0.161 | -0.061 | 0.044 | -0.062 | 0.021 | 0.013 | 0 | 0 | -0.017 | 0.019 | -0.036 | -0.026 | 0.021 | 0.011 | -0.024
ATIC (UniProt P31939) | 0.018 | 0.013 | -0.015 | -0.007 | 0 | 0.079 | -0.044 | -0.04 | -0.023 | 0.064 | 0.083 | -0.022 | 0.059 | 0.022 | -0.076 | 0.025 | 0.052 | 0.019 | -0.036 | 0.013
ATL2 (UniProt Q8NHH9) | 0.011 | 0.006 | -0.058 | -0.116 | -0.087 | 0.054 | -0.001 | 0.035 | -0.016 | 0.169 | 0.022 | -0.107 | -0.013 | 0.029 | 0.037 | -0.004 | 0.005 | -0.104 | 0.023 | 0.019

— the supplement of paper PMC10849652
